# Source: article PMC4336329 (PLoS ONE, 2015)
# Out of some 310,000 compounds screened, about 14,000 (4.5%) showed an effect of 50% or more. The effect is printed as a negative number. The entries come from a sample that favours strong results as a whole.
# Target: human ether-à-go-go-related gene (hERG) potassium channel (human, UniProt Q12809)
# Assay: primary screen, population patch clamp on CHO cells stably expressing hERG; higher = less effect of the substance
# 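Further: peak tail current of the secondary pulse compared with the same well before compound.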
# Sequence of human ether-à-go-go-related gene (hERG) potassium channel (Q12809 whole entry, looked up): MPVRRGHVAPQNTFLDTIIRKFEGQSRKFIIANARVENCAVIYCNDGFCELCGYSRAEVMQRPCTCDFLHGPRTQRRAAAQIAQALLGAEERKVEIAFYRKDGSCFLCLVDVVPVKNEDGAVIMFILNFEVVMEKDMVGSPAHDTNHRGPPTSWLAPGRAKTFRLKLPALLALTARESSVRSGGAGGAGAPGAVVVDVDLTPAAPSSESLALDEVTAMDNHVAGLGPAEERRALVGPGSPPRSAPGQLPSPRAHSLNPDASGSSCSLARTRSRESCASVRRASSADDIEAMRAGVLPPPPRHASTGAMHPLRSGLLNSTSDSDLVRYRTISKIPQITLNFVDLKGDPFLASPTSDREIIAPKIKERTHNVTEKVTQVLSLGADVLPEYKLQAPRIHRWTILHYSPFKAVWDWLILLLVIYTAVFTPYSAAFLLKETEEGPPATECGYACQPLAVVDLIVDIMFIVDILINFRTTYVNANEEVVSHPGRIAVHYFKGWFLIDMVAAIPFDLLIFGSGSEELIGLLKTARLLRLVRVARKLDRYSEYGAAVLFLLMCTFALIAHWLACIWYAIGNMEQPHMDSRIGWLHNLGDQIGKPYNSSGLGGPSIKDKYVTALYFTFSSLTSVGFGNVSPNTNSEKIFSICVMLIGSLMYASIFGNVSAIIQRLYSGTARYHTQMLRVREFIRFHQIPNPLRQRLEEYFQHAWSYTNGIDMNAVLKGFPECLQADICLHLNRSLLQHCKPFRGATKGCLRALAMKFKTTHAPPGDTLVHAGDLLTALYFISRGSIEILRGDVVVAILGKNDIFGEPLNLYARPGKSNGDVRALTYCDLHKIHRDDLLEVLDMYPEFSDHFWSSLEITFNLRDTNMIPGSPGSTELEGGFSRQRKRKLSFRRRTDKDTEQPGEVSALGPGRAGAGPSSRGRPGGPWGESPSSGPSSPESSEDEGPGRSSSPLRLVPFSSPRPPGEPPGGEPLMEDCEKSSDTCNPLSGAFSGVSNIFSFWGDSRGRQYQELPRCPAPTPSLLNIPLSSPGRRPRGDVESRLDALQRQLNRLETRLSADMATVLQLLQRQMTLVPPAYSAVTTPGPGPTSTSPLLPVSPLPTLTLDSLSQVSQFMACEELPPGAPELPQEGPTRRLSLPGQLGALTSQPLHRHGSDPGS
row,Structure (SMILES),"hERG current change (%, negative = inhibition) at 10uM"
1,O=C(c1cc(-c2ccc(Cl)cc2Cl)on1)N1CCOCC1,-9.72%
2,Cl.O=C(c1ccco1)N1CCN(CCCCOc2cccc3ccccc23)CC1,-62.4%
3,Clc1ccc(-c2nnc(NCCN3CCCC3)c3ccccc23)cc1,-71.3%
4,O=C(c1ccc2c3c(cccc13)CC2)C1CCCN(C(=O)c2cccnc2)C1 (stereo not drawn),-19.4%
5,COc1ccc(S(=O)(=O)N2CCOCC2)cc1NC(=O)CSc1nnc2ccccn12,5.54%
6,Cn1c2c(c(=O)n(C)c1=O)CN(CC1CCCO1)CN2 (stereo not drawn),9.87%
7,CCOC(=O)N1CCN(C(=O)CN(c2cccc(OC)c2)S(C)(=O)=O)CC1,-5.17%
8,O=C(CCS(=O)(=O)c1cc(Br)cc2c1N(C(=O)C1CC1)CC2)NCC1CCCO1 (stereo not drawn),10.8%
9,COC(=O)c1cc(C(=O)N2CCN(c3cccc(C)c3C)CC2)cc([N+](=O)[O-])c1,-39.6%
10,O=C(C1CCCN(Cc2nc(-c3ccc(Cl)cc3)no2)C1)N1CCOCC1 (stereo not drawn),1.39%
11,CCOC(=O)C(C)Sc1nc2c(c(=O)[nH]c(=O)n2C)n1C/C=C(/C)Cl (stereo not drawn),-72.8%
12,CCn1c(SCC(=O)NCCc2ccccc2)nnc1-c1cccs1,-27.6%
13,O=C(Nc1ccc(CN2CCCCC2)cc1)c1cccc(F)c1,-40%
14,COC(=O)c1ccc(N2CCOCC2)c(NC(=O)c2cccs2)c1,-5.27%
15,Cc1ccc(C)c(N2CC(O)(c3cccs3)[N+]3=C2CCCC3)c1.[Br-] (stereo not drawn),-23%
16,COc1ccc(CCNC(=O)C2CCCN(Cc3nc(-c4ccccc4C)oc3C)C2)cc1OC (stereo not drawn),-57.7%
17,O=C(NCCc1ccccn1)C1CCCN(S(=O)(=O)Cc2ccccc2)C1 (stereo not drawn),9.26%
18,CCc1cccc(NC(=O)CCc2c(C)nn(-c3ccc(N4CCOCC4)nn3)c2C)c1,-51.4%
19,CCOC(=O)C1(Cc2ccccc2C(F)(F)F)CCN(C(=O)c2cc(C(C)=O)n[nH]2)CC1,-57.2%
20,Cc1cccn2c(=O)c3cc(C(=O)NCC4CCCO4)c(=N)n(CCc4ccccc4)c3nc12 (stereo not drawn),-76.7%
21,CCN(Cc1ccccc1)C(=O)c1cccc(S(=O)(=O)N2CCN(c3ccccc3)CC2)c1,-15.8%
22,Cc1ccc(-c2nc(CSCC(=O)NC3CCN(Cc4ccccc4)CC3)c(C)o2)cc1,-44%
23,Cc1cccc(C)c1OCC(O)CN1CCc2ccccc2C1.Cl (stereo not drawn),-64.2%

row,Structure (SMILES),"hERG current change (%, negative = inhibition) at 10uM"
1,COc1ccc(NC(=O)c2cc(-c3cc(C)cc(C)c3O)n[nH]2)cc1Cl,-4.52%
2,NC(=O)c1ccc(NC(=O)CNCc2ccccc2Cl)cc1,8.82%
3,Cc1cc(C)nc(N2CCC(C(=O)NCc3ccccc3F)CC2)n1,27%
4,Cc1ccc(-c2noc(Cn3cc(S(=O)(=O)N4CCCC4)ccc3=O)n2)cc1,8.62%
5,O=C(CSc1ncccn1)NCc1ccc(Cl)cc1,4.02%
6,O=C(Nn1cc(C(=O)N2CCN(c3ccccc3F)CC2)c2ccccc2c1=O)c1cnccn1,2.84%
7,Cc1ccccc1C(=O)NNC(=O)/C=C\C(=O)O,-11.1%
8,CC(Cc1n[nH]c(=S)n1N)c1ccccc1 (stereo not drawn),19.8%
9,CC(C)C[C@H](NC(=O)NCCC1=CCCCC1)C(=O)O,-4.82%
10,CC1CCC(C(C)C)C(OC(=O)CSc2nnc(N)s2)C1 (stereo not drawn),3.01%
11,CCOc1ccc2nc(N(CCCN(C)C)C(=O)c3ccc(S(=O)(=O)N4CCc5ccccc5C4)cc3)sc2c1.Cl,-1.08%
12,CC(=O)Nc1ccc(S(=O)(=O)N2CCCC(C(=O)O)C2)cc1 (stereo not drawn),-3.16%
13,Cc1ccc2c(c1)C1CN(C)CCC1N2S(=O)(=O)c1ccccc1F (stereo not drawn),-32.4%
14,Cc1cc(C)nc(N2CCCC(C(=O)Nc3ccc4nc(C)c(C)nc4c3)C2)n1 (stereo not drawn),9.96%
15,Cc1cccc(-n2c(SCC(=O)NC3CCCC3)nnc2-c2ccoc2C)c1,-83.2%
16,Cn1cccc1Cc1nnc(SCC(=O)Nc2ccccc2F)n1-c1ccc(F)cc1,-17.4%
17,CCN(C(=O)COC(=O)c1ccc2[nH]c3c(c2c1)CCCC3)C1CCS(=O)(=O)C1 (stereo not drawn),-8.35%
18,CCOCCCNC(=O)Cc1ccc(-n2c(CC)nc3cccnc32)cc1,-8.18%
19,Cc1ccc(S(=O)(=O)/N=C(/c2ccccc2)N(C)C)c(C)c1,12.7%
20,CCCC(=O)N1CCN(c2ccc(NC(=S)NC(=O)c3cccc(C)c3)cc2)CC1,-18.3%
21,CC(C)=C(NC(=O)c1ccccc1)C(=O)NCCc1nc2ccccc2[nH]1,9.91%
22,COC/C=C/C1=CC2=CC(=O)C(C)(OC(=O)c3cnc4ccccc4n3)C(=O)C2=CN1CCOC (stereo not drawn),13.3%
